Hit rate of the full screen: of about 340,000 compounds, about 2,500 (0.74%) were called active. The sample as a whole holds a higher share of actives than the screen did. Unmarked numbers belong to inactive results.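 Rule for the calls: active = inhibition above about 55% (limit read from the data); inactive = the rest.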
Experiment: Gli-Sufu pathway antagonists, primary screen, luciferase luminescence, Sufu-KO-LIGHT cells, uHTS (AID 588413);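 note: 0% = DMSO-treated cells and 100% = wells with medium but no cells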
Conditions: Sufu-KO-LIGHT fibroblasts, Gli luciferase reporter luminescence; at 5 µM; stronger effect = higher value

Row | SMILES | inhibition
1 | CCC(C)(O)C(=O)OC1C(=O)OC2CC3C(C)=CC(=O)C(O)C3(C)C3C4(O)OCC23C1C(C)C4O (stereo not given) | 82% (active)
2 | O=C(O)CCn1cc(C=C2C(=O)NC(=S)NC2=O)c(-c2cccc(Br)c2)n1 | -2.59%
3 | CNC(=O)Nc1ccc(C(O)(C(=O)OC)C(F)(F)F)cc1 (stereo not given) | 11.8%
4 | CC(C)Nc1nc(Cl)nc(NC(C)C)n1 | 1.26%
5 | CCN(CC)CCOC(=O)c1cc2cc(COC)ccc2o1 | 0.39%
6 | COc1cc(-n2c(=S)[nH]c3ccc(C)cc3c2=O)c(Cl)cc1Cl | -14.6%
7 | CC(C)CN1CCN(Cc2ccccc2C(F)(F)F)CC1CCO (stereo not given) | 20.7%
8 | CC1=CC(=Cc2sc3ccccc3[n+]2C)C=C(C)O1 | 80.9% (active)
9 | CC1=C2C(=O)C3C(CC=C4CC(OC5OC(O)C(O)C(O)C5CO)CCC43C)C2CCC12OC1CC(C)CNC1C2C (stereo not given) | -0.71%
10 | CCOc1ccc(-c2cc(C)[n+](CCN(CC)CC)c(-c3ccc(OCC)cc3)c2)cc1 | 77.8% (active)
11 | C=CCN(CC=C)C(=O)Nc1ccc(OCC)cc1 | -12.4%
12 | COC(=O)C1=C(c2cc3ccccc3s2)C[C@@H]2CC[C@H]1N2C(=O)NC(C)C | 9.18%
13 | CCOP(=O)(OCC)C(NC(=O)c1ccc(C)cc1)C(Cl)(Cl)Cl (stereo not given) | 2.77%
14 | N[C@@H](Cc1c[nH]c2ccccc12)c1nnc(SCc2c(F)cccc2Cl)o1 | -1.34%
15 | COc1ccc(-c2nn(CCC#N)cc2C(=O)Nc2ccc(C(C)=O)cc2)cc1 | -28.4%
16 | CCOc1cccc(=NC2CCCCC2)c2c(C)[nH]c(C)c12 | 79% (active)
17 | Cc1cc(C)c2c(c1)NP(=S)(c1ccccc1)N2 (stereo not given) | -6.68%
18 | CCOP(=O)(OCC)C(NC(=O)c1ccc(OC)cc1)C(Cl)(Cl)Cl (stereo not given) | -2.69%
19 | CCCCCCCCCCCCn1ccc(=N)cc1 | 87.5% (active)
20 | Cc1ccccc1NC(=O)COC(=O)c1cc(C)n(C2CC2)c1C | 0.92%
21 | O=C1NC(=O)C(CCc2ccccn2)(Cc2cccc(Cl)c2Cl)C(=O)N1c1ccc(Br)cc1 (stereo not given) | 0.16%
22 | O=C(C1CC(=O)N(C2CCCC2)C1)N1CCC2(CC1)OCCO2 (stereo not given) | -2.84%
23 | CC(=O)OC1C2(CC3N4C(=O)C5(CO)SSC4(CC31O)C(=O)N5C)OC(C)C(C)(C)C2=O (stereo not given) | 85.7% (active)
24 | COC(=O)COc1cc(C)cc2oc(=O)c3c(c12)CCCC3 | -1.17%
25 | COc1ccc(NC(=O)c2cn(CCC#N)nc2-c2ccc([N+](=O)[O-])cc2)cc1 | 6.35%
26 | O=C1C2(Cl)C3(Cl)C4(Cl)C(Cl)(Cl)C5(Cl)C3(Cl)C1(Cl)C5(Cl)C24Cl (stereo not given) | -3.44%
27 | Cc1ccnc(-n2c(C)cc(/C=C3\C(=O)NC(=S)N(C)C3=O)c2C)c1 | 7.71%
28 | CN(C)CC1Oc2ccccc2OC1(O)c1ccccc1 (stereo not given) | -3.73%
29 | CC[C@H]1CC2CN3CCc4c([nH]c5ccccc45)C(C(=O)OC)(C2)C13 (stereo not given in full) | 8.02%
30 | O=C1/C(=C\c2ccc3c(c2)OCO3)N2CCC1CC2 | 16.5%

Source: PubChem BioAssay AID588413 (Sanford-Burnham Center for Chemical Genomics, 2011)
